Rows were chosen to be rich in hits. Some 6.1% of all compounds tested hit in one or more screens of this group.
D1 antagonist – human D1 dopamine receptor antagonism; P21728; activity change, negative = inhibition, % at 10 µM; 360,000 tested, 3.2% active; AID 504652; HEK293 TREx D1 cells, calcium flux, dopamine EC80; stronger effect = lower value; in the data active = activity change below about -30%; also: % is scaled to controls: 0 for no effect and ±100 for the full control effect
Target sequence (P21728 whole entry, looked up): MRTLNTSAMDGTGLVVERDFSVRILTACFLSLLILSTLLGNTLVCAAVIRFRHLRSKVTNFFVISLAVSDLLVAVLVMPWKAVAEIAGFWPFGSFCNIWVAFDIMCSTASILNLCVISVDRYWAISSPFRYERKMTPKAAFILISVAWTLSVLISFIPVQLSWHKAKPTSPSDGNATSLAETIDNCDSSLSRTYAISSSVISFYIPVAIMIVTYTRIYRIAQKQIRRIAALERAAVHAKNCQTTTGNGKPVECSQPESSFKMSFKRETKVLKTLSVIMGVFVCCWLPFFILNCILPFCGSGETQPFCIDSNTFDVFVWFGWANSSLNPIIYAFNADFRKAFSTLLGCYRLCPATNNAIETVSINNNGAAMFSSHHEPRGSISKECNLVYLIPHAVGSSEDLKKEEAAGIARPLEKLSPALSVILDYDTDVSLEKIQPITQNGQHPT
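Allosteric or orthosteric antagonism assessed as attenuation of the calcium response to EC80 dopamine, added 180 s after compound, in induced HEK293 Trex D1 cells loaded with no-wash calcium dye.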
D1 potentiator – potentiators of human D1 dopamine receptor; HEK293 TREx D1 cells, calcium flux, dopamine EC20 potentiation; potentiation, % at 10 µM; 360,000 tested, 0.036% active; in the data active = potentiation above about 30%; also: 0% is about no effect
D1 agonist – human D1 receptor agonism. P21728. HEK293 T-REx D1 cells, calcium flux, agonist mode. activation, % at 2 µM. 360,000 tested, 1% active; in the data active = activation above about 30%; also: 0% is about no effect
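Inducible HEK293 T-REx D1 cells, force-coupled to calcium signalling, were plated at 4000 cells/well with tetracycline and held overnight at 30 C. After no-wash calcium dye loading, compound-evoked calcium rise over 180 s flagged agonists.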
D3 antag – blocks the human D3 dopamine receptor; AID 652054; 360,000 tested, 2.5% active; P35462; max response, negative = inhibition, %; D3R cells, DiscoveRx beta-arrestin luminescence, antagonist mode; stronger effect = lower value; in the data active = max response below about -50%; also: % is scaled to controls: 0 for no effect and ±100 for the full control effect
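Cells plated overnight at 1500 cells/well, then exposed to library compounds with dopamine controls for 90 minutes at 37 degrees C. DiscoveRx reagent added for 30–60 minutes at room temperature; luminescence read, quantitative HTS format.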
DRD3 agonist – agonists of human D3 dopamine receptor | max activation, % | P35462 | D3R DiscoveRx beta-arrestin cells, luminescence, 90 min | AID 652048 | 410,000 tested, 0.58% active; in the data active = max activation above about 30%; also: 0% is about no effect
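Cells at 1500/well, incubated overnight, then treated with pinned compounds (dopamine as control) for 90 min at 37 degrees C. DiscoveRx reagent added for 30 - 60 minutes at room temperature; luminescence read.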
* hit, by the source's call.

How did COc1cc(/C=C(/C#N)c2nc3ccccc3c(=O)[nH]2)ccc1O do in these assays?
D1 antagonist: 0; D1 potentiator: -1; D1 agonist: 34*; D3 antag: 11; DRD3 agonist: 7

How did CCN(CC)S(=O)(=O)c1ccc(N=Nc2c(C)[nH]n(C(N)=S)c2=O)cc1 do in these assays?
D1 antagonist: -26; D1 potentiator: 10; D1 agonist: 4; D3 antag: -93*; DRD3 agonist: 9

How did Cc1ccc(S(=O)(=O)Nc2ccc3c(c2)nc(CN2CCCC2)n3C)cc1 do in these assays?
D1 antagonist: -14; D1 potentiator: -2; D1 agonist: 49*; D3 antag: inconclusive; DRD3 agonist: -15

What do the screens show for `COc1ccc(S(=O)(=O)Nc2ncccn2)cc1`?
D1 antagonist: -44*; D1 potentiator: 2; D1 agonist: 1; D3 antag: 13; DRD3 agonist: 2

How did COc1ccc(CNC(=O)c2ccc3nc(CCc4ccccc4)oc3c2)cc1OC do in these assays?
D1 antagonist: -5; D1 potentiator: -3; D1 agonist: 22; DRD3 agonist: 12

How did Nc1nc2ccccc2n1CCOc1ccccc1Cl do in these assays?
D1 antagonist: -36*; D1 potentiator: -6; D1 agonist: 20; D3 antag: 4; DRD3 agonist: 0

What do the screens show for `N#C/C(=C\c1ccccc1)C(=O)NC(=O)Oc1ccccc1`?
D1 antagonist: -3; D1 potentiator: 0; D1 agonist: 0; D3 antag: 0; DRD3 agonist: -4

Results for C[C@H]1Cn2cnc(C(=O)Nc3ccc(CNC(=O)OC(C)(C)C)cc3)c2C(=O)N1 ?
D3 antag: 15; DRD3 agonist: 12

How did CNC(=S)NC1CC2CCCC(C1)N2Cc1ccco1 (configuration not stated) do in these assays?
D1 antagonist: -24; D1 potentiator: -4; D1 agonist: 4; D3 antag: -10; DRD3 agonist: -30

How did CCc1ccc(NC(=O)CSCc2nc(N)nc(Nc3ccccc3CC)n2)cc1 do in these assays?
D1 antagonist: -36*; D1 potentiator: 0; D1 agonist: -1; D3 antag: -17; DRD3 agonist: 2

How did CC(C)Oc1ccc(C(CC(=O)NCCCN(C)C)c2ccc(F)cc2)cc1 (configuration not stated) do in these assays?
D1 antagonist: -37*; D1 potentiator: -7; D1 agonist: 2; D3 antag: -13; DRD3 agonist: -6

What do the screens show for `COc1cccc(NC(=O)Nc2cc(Cl)ccc2C)c1`?
D1 antagonist: -34*; D1 potentiator: -9; D1 agonist: 9; D3 antag: -9; DRD3 agonist: -10

Results for CCOC(=O)c1cnc(N2CCN(c3ccc(C)cc3C)CC2)c2ccccc12 ?
D1 antagonist: 11; D1 potentiator: -2; D1 agonist: 1; DRD3 agonist: -8

What do the screens show for `COc1ccc(C2C(C(=O)c3cccs3)=C(O)C(=O)N2c2nncs2)cc1` (configuration not stated)?
D1 antagonist: -21; D1 potentiator: -3; D1 agonist: 67*; D3 antag: 8; DRD3 agonist: -4

What do the screens show for `CCOC(=O)N1CCN(C(=O)c2noc3c2COc2ccccc2-3)CC1`?
D1 antagonist: -31*; D1 potentiator: -4; D1 agonist: 7; D3 antag: 0; DRD3 agonist: -6

Results for O=C(COC(=O)CCCOc1ccc(Cl)cc1Cl)NCc1ccccc1 ?
D1 antagonist: -37*; D1 potentiator: -4; D1 agonist: 7; D3 antag: -14; DRD3 agonist: -19

How did CCCN1C(=O)/C(=C2\SC(N3CCCCC3)=NC2=O)c2ccccc21 do in these assays?
D1 antagonist: 5; D1 potentiator: -4; D1 agonist: 2; D3 antag: 31; DRD3 agonist: -2

Results for Cc1ccc(NC(=O)c2cc(S(=O)(=O)N3CCc4ccccc43)cn2C)cc1C ?
D1 antagonist: -45*; D1 potentiator: -8; D1 agonist: 7; D3 antag: -3; DRD3 agonist: 4

How did N#C/C(=C\c1c(Cl)cccc1Cl)c1nc2ccccc2[nH]1 do in these assays?
D1 antagonist: -12; D1 potentiator: -6; D1 agonist: 8; D3 antag: -22; DRD3 agonist: -6

How did CCCCS(=O)(=O)N[C@@H](Cc1ccc(OCCCCC2CCNCC2)cc1)C(=O)O do in these assays?
DRD3 agonist: 0

What do the screens show for `CN1CCN(Cc2c(O)ccc3cc(-c4ccccn4)c(=O)oc23)CC1`?
D1 antagonist: -31*; D1 potentiator: 3; D1 agonist: 44*; D3 antag: 6; DRD3 agonist: 1

What do the screens show for `CC(=O)c1ccc(OC(C)C)c(CSc2nc(O)cc(=O)[nH]2)c1`?
D1 antagonist: -9; D1 potentiator: 0; D1 agonist: 2; D3 antag: -103*; DRD3 agonist: -32

How did CCc1ccc(NC(=O)CN(c2ccc(OC)cc2)S(=O)(=O)c2c(C)nn(C)c2C)cc1 do in these assays?
D1 antagonist: 4; D1 potentiator: -9; D1 agonist: 3; D3 antag: 0; DRD3 agonist: -1

What do the screens show for `COc1ccc(Nc2nc(N3CCCC3)c3ccccc3n2)cc1`?
D1 antagonist: -51*; D1 potentiator: -21; D1 agonist: 6; D3 antag: 0; DRD3 agonist: -8

How did O=S(=O)(NCC(c1ccco1)S(=O)(=O)c1ccccc1)c1cc(F)ccc1F (configuration not stated) do in these assays?
D1 potentiator: 5; D1 agonist: -2; DRD3 agonist: 1

Results for CCCCNc1nc(Oc2ccc(OCC(N)=O)nn2)nc(N2CCOCC2)n1 ?
D1 antagonist: -5; D1 potentiator: 1; D1 agonist: 1; DRD3 agonist: 6

What do the screens show for `O=C(Nc1nnc(C(F)(F)F)s1)c1ccc(Br)s1`?
D1 antagonist: -43*; D1 potentiator: -7; D1 agonist: 37*; D3 antag: 9; DRD3 agonist: 5

Results for CC(=O)c1ccc(N2C(=O)N(Cc3cccc(C(F)(F)F)c3)c3ccccc3S2(=O)=O)cc1 ?
D1 antagonist: 5; D1 potentiator: -3; D1 agonist: 5; DRD3 agonist: -1

What do the screens show for `COCCNC(=S)N(CCc1c(C)[nH]c2ccc(Cl)cc12)Cc1cccs1`?
D1 antagonist: 13; D1 potentiator: -4; D1 agonist: 2; D3 antag: 0; DRD3 agonist: 0

How did CN(C)C(CNc1ccc(S(C)(=O)=O)cc1[N+](=O)[O-])c1ccccc1 (configuration not stated) do in these assays?
D1 antagonist: -10; D1 potentiator: -2; D1 agonist: 1; D3 antag: -64*; DRD3 agonist: -20

What do the screens show for `Clc1cccc2c3c([nH]c12)CCNC3`?
D1 antagonist: -16; D1 potentiator: -10; D1 agonist: 2; D3 antag: -60*; DRD3 agonist: -44

What do the screens show for `CSc1ccc(C2NC(=O)CCC2[N+](=O)[O-])cc1` (configuration not stated)?
D1 antagonist: -33*; D1 potentiator: -2; D1 agonist: 1; D3 antag: -9; DRD3 agonist: -6

What do the screens show for `CC1(C(=O)O)CCC(C(=O)Nc2ccccc2O)C1(C)C` (configuration not stated)?
D1 antagonist: -8; D1 potentiator: -1; D1 agonist: 0; D3 antag: -10; DRD3 agonist: -5

Assay outcomes: PubChem BioAssay, National Center for Advancing Translational Sciences (NCATS)
